D3 antag – D3 dopamine receptor (human) antagonism; P35462; D3R cells, DiscoveRx beta-arrestin luminescence, antagonist mode; hits give low values; max response, negative = inhibition, %; 2.5% of 360,000 active; in the data active = max response below about -50%; inconclusive = no clear call, values can overlap the other calls
Target sequence (P35462 whole entry, looked up): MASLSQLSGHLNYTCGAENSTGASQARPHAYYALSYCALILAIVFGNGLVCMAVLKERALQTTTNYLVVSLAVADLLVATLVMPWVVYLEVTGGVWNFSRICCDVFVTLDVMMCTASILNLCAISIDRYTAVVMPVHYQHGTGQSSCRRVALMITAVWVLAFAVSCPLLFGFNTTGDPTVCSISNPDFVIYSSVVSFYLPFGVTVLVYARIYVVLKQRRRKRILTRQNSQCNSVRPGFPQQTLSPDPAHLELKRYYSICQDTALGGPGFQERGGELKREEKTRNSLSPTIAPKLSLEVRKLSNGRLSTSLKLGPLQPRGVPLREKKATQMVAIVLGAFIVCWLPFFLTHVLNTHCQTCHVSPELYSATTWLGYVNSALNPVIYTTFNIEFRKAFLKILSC
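Cells expressing the human receptor were seeded at 1500 cells/well, incubated overnight at 37 degrees C in 5% CO2, then exposed to library compounds with dopamine controls for 90 minutes at 37 degrees C before luminescent detection.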
D3 ag – activates the human D3 dopamine receptor. P35462. D3R DiscoveRx beta-arrestin cells, luminescence, 90 min. max activation, %. 0.58% of 410,000 active; in the data active = max activation above about 30%
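Cells at 1500/well, incubated overnight, then treated with pinned compounds (dopamine as control) for 90 min at 37 degrees C. DiscoveRx reagent added for 30 - 60 minutes at room temperature; luminescence read.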
uPA generation – inhibitors of cell surface uPA generation | Potency, µM (top dose mostly 38.3 µM), most hits filed as inhibitors | 0.31% of 330,000 active | cell surface uPA generation assay, qHTS | AID 540303; active = well fitted inhibition curve with a large enough effect; inconclusive = small, poorly fitted or top-dose-only effect; inactive = no such curve, though single readings can be large or run the other way; tested in mouse RAW 264.7 cells; note: nearly all actives have a fitted effect of over 55% in size
RGS4 inhibitor – human RGS4 inhibition | P49798 | Transcreener GDP fluorescence polarization, RGS4-accelerated GTP hydrolysis | Potency, µM (top dose mostly 114 µM), actives largely listed as inhibitors | 0.039% of 390,000 active; active = well fitted inhibition curve with a large enough effect; inconclusive = small, poorly fitted or top-dose-only effect; inactive = no such curve, though single readings can be large or run the other way; note: nearly all actives have a fitted effect of over 75% in size
Target sequence (P49798 whole entry, looked up): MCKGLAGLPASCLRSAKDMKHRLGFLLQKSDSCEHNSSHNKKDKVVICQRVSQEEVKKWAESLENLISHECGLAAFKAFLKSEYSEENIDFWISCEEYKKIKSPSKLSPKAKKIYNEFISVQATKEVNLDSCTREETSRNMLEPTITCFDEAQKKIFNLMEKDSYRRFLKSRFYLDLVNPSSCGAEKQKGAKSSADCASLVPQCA
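MLSMR compounds (23 nl, pin-transferred) preincubated 10 min at room temperature with a 500nM (2x) first reagent, then RGS4 at 900nM (2x) plus Transcreener GDP mix added; fluorescence polarization (620/688 nm) read before and after 90 min at 30 °C.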
Large screens that a line does not name were inactive. Hits are enriched below; roughly 3.1% of the tested compounds scored in any of these assays.

Fc1ccc(NC(=S)NN=C2CCCCCC2)cc1	D3 antag -149.6
CCOc1ccc(C2c3c(oc4cc(C)c(C)cc4c3=O)C(=O)N2c2ccccn2)cc1 (configuration not stated)	none (no result: D3 antag, uPA generation)
CCOCCCNC(=O)C(c1ccc(Cl)cc1)N1CCC2(CC1)OCCO2 (configuration not stated)	D3 antag -55
O=C(CCn1c(=O)sc2ccccc21)NCCC1=CCCCC1	D3 antag -108.2
COc1cc(C(CCN2CCN(c3ccccc3)CC2)c2c(OC)cc(OC)c3c(C)cc(=O)oc23)cc(OC)c1OC (configuration not stated)	D3 antag -121, uPA generation inconclusive
O=C(Nc1cccc2cccnc12)c1ccc(Br)cc1	none (no result: D3 antag, D3 ag, uPA generation)
CC(=O)c1cccc(NC(=O)/C=C/c2ccc([N+](=O)[O-])s2)c1	D3 antag -69
c1ccn2cc(-c3ccc4c(c3)OCCO4)nc2c1	uPA generation 3.2µM
COc1cccc(-c2nc(S(=O)(=O)c3ccc(Cl)cc3)c(NCc3ccccc3)o2)c1	none (no result: D3 antag, uPA generation)
CCc1ccc(S(=O)(=O)NC(=S)NC2CCCCC2)cc1	D3 antag -67.3
COc1ccc(C(=O)NNC2=Nc3cccc4cccc2c34)cc1	D3 antag -68.0
COc1ccc(N(C(=O)c2ccco2)C(C(=O)NC2CCCCC2)c2cccs2)cc1OC (configuration not stated)	none
CCSc1nc2ccccc2n1CC(N)=O	none (no result: uPA generation)
O=C(COC(=O)c1ccccc1SCC(=O)NC1CCS(=O)(=O)C1)NC1CCS(=O)(=O)C1 (configuration not stated)	none
CC(C)OCCCNC(=O)c1ccc(CN2CCc3ccccc3C2)cc1	D3 antag -67
O=S(=O)(Nc1cccc(-c2ccc(N3CCCCC3)nn2)c1)c1cccc(F)c1	none (no result: D3 antag, uPA generation)
Cc1ccc(NC(=O)Cn2nnc(-c3nc(-c4ccc(Cl)cc4)no3)c2N)cc1C	none (no result: D3 antag, uPA generation)
CCC(CC)C(=O)N(C)c1c(C)nc2c(OCCC3CCCCC3)cccn12	D3 antag -50.3 (no result: uPA generation, RGS4 inhibitor)
CC(CCc1ccccc1)NCC(O)COc1ccccc1 (configuration not stated)	D3 antag -64.5
CC(=O)Nc1nc2cc3c(cc2s1)OCO3	none
Cc1ccc(OCCOCCN2CCCCC2)c([N+](=O)[O-])c1	none
O=C(Nc1ccc(Br)cc1)c1cccc(C(=O)Nc2ccc(Br)cc2)c1	none (no result: D3 antag, uPA generation)
CC(c1nc2ccccc2o1)N1C(=O)c2ccccc2C1=O (configuration not stated)	D3 antag -53.2
COc1cccc(NC(=O)c2oc3ccccc3c2NC(=O)C2CCCCC2)c1	none (no result: D3 antag, uPA generation)
CCOCCC(=O)Nc1ccc2c(c1)c(=O)n(C)n2CC=C(C)C	none (no result: uPA generation, RGS4 inhibitor)
Cc1noc(/C=C/c2cccnc2)c1[N+](=O)[O-]	uPA generation 7.9µM
CCCCC1C(=O)N(c2ccccc2)N(c2ccc(O)cc2)C1=O (configuration not stated)	D3 antag -74.3, uPA generation inconclusive
Cc1ccc(C(=O)c2cc3c(cc2N)OCCO3)cc1	none
COCCCNC(=O)C1CCN(c2cc(C)nc3c(-c4ccc(OC)c(OC)c4)c(C)nn23)CC1	none (no result: D3 antag, uPA generation)
O=C(O)COc1ccc2occ(C(=O)c3ccccc3)c2c1	D3 antag inconclusive
CCOCCCNC(=O)C(c1ccc(Cl)cc1)N1CCN(c2ccccc2)CC1 (configuration not stated)	none
CN1CCN(CCCN2c3ccccc3Sc3ccc(S(=O)(=O)N(C)C)cc32)CC1	D3 antag -53
CCOc1ccc(CCNC(=O)Cn2nnc(-c3ccc(OC)c(OC)c3)n2)cc1OCC	none (no result: D3 antag, uPA generation)
Cc1nc(SCC(=O)N2c3ccccc3NC(=O)CC2C)c2c(C)c(C)sc2n1 (configuration not stated)	none
Cc1ccc(-n2ncc(Br)c(Br)c2=O)cc1	D3 antag -76, uPA generation 13µM
c1ccc(SCCN2CCc3ccccc3C2)cc1	D3 antag -91.0
O=C1C2CCCCN2C(=O)N1CCCCN1CCN(c2cccc(Br)c2)CC1 (configuration not stated)	D3 antag -80, uPA generation inconclusive
CNCCCC1Sc2ccccc2Oc2ccccc21 (configuration not stated)	D3 antag -73.7
O=C(CCc1ccc(O)c(O)c1)NNC(=S)NCCc1ccccc1	D3 ag 59
COC(=O)CSc1[nH]c2ccc(Br)cc2c1[N+](=O)[O-]	none
OCCC1CN(C/C(Cl)=C/c2ccccc2)CCN1C1CCCC1 (configuration not stated)	none
CCOC(=O)N1CCc2c(sc(N)c2C#N)C1	D3 ag 59.8
Nc1ccn(CC(=O)NCCNc2ccc([N+](=O)[O-])cn2)c(=O)n1	D3 ag 98
COc1cccc(NC(=O)C2(C)CCN2C(=O)Cc2ccc(-c3ccccc3)cc2)c1 (configuration not stated)	none (no result: uPA generation, RGS4 inhibitor)
Cc1cccc(C)c1OCC(O)CN1CCc2ccccc2C1 (configuration not stated)	D3 antag -67
COc1cccc(Oc2nc3c(c(=O)n(Cc4ccccc4Cl)c(=O)n3C)n2C)c1	none (no result: D3 antag, uPA generation)
COc1ccccc1/C=C/C(=O)c1cc(Br)ccc1OC(=O)c1ccco1	D3 antag -56.5, RGS4 inhibitor inconclusive
CCOC(=O)c1c(C)[nH]c(C)c1S(=O)(=O)NCC(=O)N(C)c1ccc(C)c(C)c1	none (no result: D3 antag, uPA generation)
O=C(CN1CCN(c2ccccn2)CC1)N1c2ccccc2Sc2ccc(C(F)(F)F)cc21	D3 antag -62
CCN(CC)CCNc1oc(-c2ccccc2)nc1S(=O)(=O)c1ccccc1	D3 antag -76
Cc1ccccc1NC(=O)c1nc(S(C)(=O)=O)ncc1Cl	D3 antag -81, uPA generation inconclusive, RGS4 inhibitor inconclusive
Cc1ccc(C(=O)c2c(N)c(C(=O)Nc3cccc(C(F)(F)F)c3)c3ccccn23)cc1	none (no result: D3 antag, uPA generation)
CCc1nc2c(OCc3cc(Cl)cc(Cl)c3)cccn2c1N(C)C(=O)CC(C)C	D3 antag -65.5 (no result: uPA generation, RGS4 inhibitor)
CCN(CC)CCNC(=O)C1c2cc(OC)c(OC)cc2C(=O)N(C)C1c1cccs1 (configuration not stated)	D3 antag -98
CCNC(=O)NCCCOc1cccc(CN2CCCCC2)c1	none (no result: D3 antag, uPA generation, RGS4 inhibitor)
CC(=O)Nc1ccc(-c2ccnc3c2CC(C(=O)Nc2ccc(Cl)c(C(F)(F)F)c2)O3)cc1 (configuration not stated)	D3 antag -66 (no result: uPA generation, RGS4 inhibitor)
CCC(C)(C)C1CCC(=NNC(=S)Nc2cccnc2)CC1 (configuration not stated)	D3 antag -64.5
CCCNc1nc2c(c(=O)[nH]c(=O)n2C)n1CCCc1ccccc1	none
Cc1ccc(C(=O)Nc2ccc(C(=O)OCc3cc(=O)n4c5c(sc4n3)CCCC5)cc2)cc1	none (no result: D3 antag, uPA generation)
O=C(Nc1ncc(Cc2ccc(F)cc2)s1)c1ccc2c(c1)CC(c1ccccc1)OC2=O (configuration not stated)	none (no result: D3 antag, uPA generation)
